In PubChem BioAssay (NCATS):
Inconclusive results are not listed. Activity calls are given as the source filed them. The call rests on the fitted dose curve; in most records, active means well fitted cell-killing curve with a large enough effect; inconclusive means small, poorly fitted or top-dose-only effect, or effect the other way; inactive means no such curve, though single readings can be large or run the other way.

assay: Quantitative highthroughput screen to assess conditional lethalithy of SEM cells grown in RPMI1640 with unreated serum (RPMI+s) (AID 1963883); conditions: SEM B-ALL cells, CellTiter-Glo viability, 48 h; series mostly up to 45.8 µM; further: nearly all actives have a fitted effect of over 35% in size
Source text: Assay Provider: Jason Cantor Ph.D.
Department of Biochemistry
University of Wisconsin-Madison, Madison, WI, USA
Chemical screening studies have identified drug sensitivities across hundreds of cancer cell lines but most putative therapeutics fail to translate. Discovery and development of drug candidates in models that more accurately reflect nutrient levels in human blood is a major challenge. Here we performed high-throughput screens in conventional versus Human Plasma-Like Medium (HPLM) to identify compounds that were "missed" when screening using the artificial culture condition. Sets of conditional anticancer compounds spanned phases of clinical development and included non-oncology drugs were assessed. […] We also traced conditional phenotypes for several chemotherapeutics to availability of HPLM-specific metabolites and confirmed others for compounds whose reported targets are encoded by nonessential genes. Our findings establish generalizable strategies for exploiting conditional lethality in HPLM to reveal therapeutic candidates and mechanisms of action in cancer cells.
Described herein are the results of each viability screens against three cell lines: NOMO1 (an acute myeloid leukemia cell line); P12-Ichikawa (a T-cell acute lymphoblastic leukemia); and SEM (a B-cell ALL). Each assay was screened using 3 different cell culture media: homemade human plasma-Like medium with 10% dialyzed fetal bovine serum (HPLM+ds); RPMI1640 with 10% untreated FBS and 5mM glucose (RPMI+s); and RPMI1640 with 10% dialyzed fetal bovine serum and 5 mM glucose (RPMI+ds).
PROTOCOL TABLE (as described by Inglese J, Shamu CE and Guy RK. 2007)
SEQUENCE No. (e.g., 1, 2, 3, etc.); […] (e.g., Cells, Incubation, Reagent, etc.); VALUE and DESCRIPTION.
1; Cells; 5 uL; white, solid bottom 1536-well Greiner assay plate.
2; Compounds; 23 nL; Kalypsis pin tool (Wako USA) equipped with a 1536-well pin head to transfer to the assay plates.
3; Incubation; 48 hours; 37C incubation.
4; Reagent; 3 uL; CellTiter Glo (Promega).
5; Incubation; 5 min, room temperature
6; Detection; Luminescence, Viewlux PerkinElmer.
NOTES (numbers refer to Sequence numbers above)
1. Briefly, 5 ul of cell reagent was dispensed using a Multidrop Combi Dispenser. The NOMO1 and SEM cells were plated at 500 cells/well and the P12-Ichikawa line at 1000 cells/well.
2. After seeding the cells, 23 nL of MIPE 4.1 library compounds (in DMSO) were added to each plate using a Kalypsys 1536 Pintool dispenser. Bortezomib at final concentration of […] and DMSO were added to each plate as positive and negative controls respectively. For each screen, MIPE 4.1 compounds were added over an eleven-point concentration range […] in 3-fold dilutions.
3. Each plate was covered with a stainless steel gasketed lid to prevent evaporation and incubated for 48 hour at 37C, 95% relative humidity, and 5% CO2.
4-5. Three microliter CellTilter-GloTM luminescent substrate mix (Promega) reagent was added to the assay plate and incubated at room temperature for 5 min.
6. The luminescence signal was measured using a ViewLux (PerkinElmer) multiplate reader with a 2 second exposure time per plate. Data for each compound were normalized as percent viability such that measurements for DMSO and the empty well controls in each plate were defined as 100% and 0%, respectively.
Potency means the concentration at half of the fitted maximal effect.

| Structure (SMILES) | Potency |
| --- | --- |
| CCN(CC)CCNC(=O)c1ccc2nc(-c3ccccc3)c(-c3ccc(CN4CCC(n5c(=O)[nH]c6ccccc65)CC4)cc3)nc2c1 | 52.6 nM (active) |
| Cc1ccc(Nc2cc(-c3cccc(N4C(=O)c5ccccc5C4=O)c3)ncn2)cc1NS(C)(=O)=O | inactive |
| CC[C@H](CC#N)OC(=O)N[C@@H](C)c1cccc(NC(=O)Nc2ccc(-c3cnco3)c(OC)c2)c1 | 2090 nM (active) |
| Oc1ccc(C2=Cc3ccc(O)cc3OC2)cc1 | 3320 nM (active) |
| CN1CCCN(C(=O)c2cccc(-c3ccc(C=C4C(=O)Nc5ccc(Cl)cc54)o3)c2)CC1 | 1320 nM (active) |
| Nc1nc2c(c(=O)[nH]1)N(C=O)[C@H](CNc1ccc(C(=O)N[C@@H](CCC(=O)O)C(=O)O)cc1)CN2 | inactive |
| CCc1cnn2c(NCc3ccc[n+]([O-])c3)cc(N3CCCC[C@@H]3CCO)nc12 | 59 nM (active) |
| Fc1ccc([C@@H]2CCNC[C@H]2COc2ccc3c(c2)OCO3)cc1 | 14800 nM (active) |
| CS(=O)(=O)OCCCCOS(C)(=O)=O | 20900 nM (active) |
| Nc1ccn([C@@H]2O[C@H](CO)[C@H](O)C2(F)F)c(=O)n1 | 16.6 nM (active) |
| Cc1nnc(NS(=O)(=O)c2ccc(N)cc2)s1 | 9350 nM (active) |
| COc1ccc2c(c1)c(CC(=O)O)c(C)n2C(=O)c1ccc(Cl)cc1 | inactive |
| C=CC(=O)Nc1cccc(Oc2nc(Nc3ccc(N4CCN(C)CC4)cc3)ncc2Cl)c1 | 833 nM (active) |
| CCCCN(CCCC)CC(O)c1cc(Cl)cc2c1-c1ccc(Cl)cc1C2=Cc1ccc(Cl)cc1 (stereo not given) | inactive |
| NC(=O)[C@@H](CCC(F)(F)F)N(Cc1ccc(-c2ncon2)cc1F)S(=O)(=O)c1ccc(Cl)cc1 | 16600 nM (active) |
| Nc1ncn([C@@H]2O[C@H](CO)[C@@H](O)[C@@H]2O)c(=O)n1 | 10500 nM (active) |
| CS[C@H]1SC[C@@H]2C(=O)N(C)[C@H](C(C)C)C(=O)OC[C@H](NC(=O)c3cnc4ccccc4n3)C(=O)N[C@H](C)C(=O)N(C)[C@@H]1C(=O)N(C)[C@H](C(C)C)C(=O)OC[C@H](NC(=O)c1cnc3ccccc3n1)C(=O)N[C@H](C)C(=O)N2C | 2.6 nM (active) |
| CCN(CC)C(=S)SSC(=S)N(CC)CC | 1050 nM (active) |
| CCN(CC)Cc1ccc2cc(COC(=O)Nc3ccc(C(=O)NO)cc3)ccc2c1 | 2090 nM (active) |
| O=C(C[C@@H]1CC=CCCC(=O)O[C@H](c2ccccc2)CNC1=O)NCc1ccc(Cl)cc1 | inactive |

| Structure (SMILES) | Potency |
| --- | --- |
| O=C1NC(O)CCN1[C@@H]1O[C@H](CO)[C@H](O)[C@H]1O (stereo not given in full) | inactive |
| CCCC1OC2C[C@@H]3[C@H]4CCC5=CC(=O)C=C[C@]5(C)[C@H]4C(O)C[C@]3(C)[C@]2(C(=O)CO)O1 (stereo not given in full) | 187 nM (active) |
| NC(=O)c1ccc(-c2nc(-c3ccc4c(c3)OCO4)c(-c3ccccn3)[nH]2)cc1 | inactive |
| CCC[C@@H]1C[C@@H](C(=O)N[C@@H]([C@H]2O[C@H](SC)[C@H](O)[C@@H](O)[C@H]2O)[C@@H](C)O)N(C)C1 | inactive |
| C[C@@]1(c2cc(-c3cncnc3)c(F)cc2F)CCSC(N)=N1 | 7430 nM (active) |
| CCS(=O)(=O)c1cccc(-c2cc(C(=O)NC3CCN(C)CC3)c(C)c3[nH]c4ncc(C)cc4c23)c1 | 296 nM (active) |
| Nc1ncnc2c1nc(Cl)n2[C@@H]1O[C@H](CO)[C@@H](O)[C@@H]1O | 14800 nM (active) |
| Cc1cccc(-c2[nH]c(C(C)(C)C)nc2-c2ccc3nccnc3c2)n1 | 20900 nM (active) |
| O=C(O)C=Cc1ccc(Cn2ccnc2)cc1 | inactive |
| Cc1c(C(=O)Nc2ccc(N3C[C@@H](C)O[C@@H](C)C3)nc2)cccc1-c1ccc(OC(F)(F)F)cc1 | 1480 nM (active) |
| COc1cc2ncnc(Nc3cccc(Cl)c3)c2cc1OC | 166 nM (active) |
| C[C@@H](NCCCc1cccc(C(F)(F)F)c1)c1cccc2ccccc12 | inactive |
| O=C(OC1C[C@H]2CC[C@@H](C1)[N+]21CCCC1)C(O)(c1ccccc1)c1ccccc1 (stereo not given in full) | inactive |
| C=CC(=O)Nc1cc(NC(=O)c2ccc(C)c(NC(=O)c3ccno3)c2)cc(C(F)(F)F)c1 | inactive |
| C[C@@H]1CC=CC=CC=CC=C[C@@H](O[C@@H]2O[C@H](C)[C@@H](O)[C@H](N)[C@H]2O)C[C@@H]2O[C@](O)(C[C@@H](O)C[C@@H]3O[C@@H]3C=CC(=O)O1)C[C@H](O)[C@@H]2C(=O)O | inactive |
| O=C1c2cccc(O)c2C(=O)c2c(O)cc(CO)cc21 | inactive |
| CC1(C)Cc2c(sc(NC(=S)NC(=O)c3ccccc3)c2C(=O)O)CO1 | inactive |
| O=C(Nc1ccccc1)Nc1ccc(-c2ccc(C(=O)[C@H]3CCC[C@H]3C(=O)O)cc2)cc1 | inactive |
| CS(=O)(=O)c1ccc(-c2cnc(N)c(C(=O)Nc3ccccc3)n2)cc1 | 9350 nM (active) |
| COc1cc(Nc2c(C#N)cnc3cc(OCCCN4CCN(C)CC4)c(OC)cc23)c(Cl)cc1Cl | 1870 nM (active) |
